Data: PubChem BioAssay (NCI)
About 83,000 compounds went through this panel and 20% of them were active in at least one assay; those are over-represented in the sample as a whole.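 Single-dose data. Exposure time 48 hours. Values below 10 considered active.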 Unmarked numbers belong to inactive results. The source made the active and inactive calls.

Legend:
Assay in all cases: NCI-60 one-dose screen, 48 h (100 = growth as untreated, 0 = no growth, -100 = all killed)
Details in all cases: 10 µM unless noted
[1] = test system: SK-MEL-2 melanoma
[2] = test system: EKVX NSCLC
[3] = test system: SN12C renal
[4] = test system: UO-31 renal
[5] = test system: TK-10 renal
[6] = test system: ACHN renal
[7] = test system: CAKI-1 renal
[8] = test system: CCRF-CEM leukemia
[9] = test system: MOLT-4 leukemia
[10] = test system: RPMI-8226 leukemia
[11] = test system: OVCAR-8 ovarian
[12] = test system: OVCAR-5 ovarian
[13] = test system: IGROV1 ovarian
[14] = test system: OVCAR-3 ovarian
[15] = test system: HS 578T breast
[16] = test system: NCI/ADR-RES ovarian
[17] = test system: SR leukemia
[18] = test system: OVCAR-4 ovarian
[19] = test system: SK-OV-3 ovarian

Row | SMILES | growth [1] | growth [2] | growth [3] | growth [4] | growth [5] | growth [6] | growth [7] | growth [8] | growth [9] | growth [10] | growth [11] | growth [12] | growth [13] | growth [14] | growth [15] | growth [16] | growth [17] | growth [18] | growth [19]
1 | CO[C@@H]1[C@H](N(C)C(=O)c2ccccc2)C[C@@H]2O[C@]1(C)n1c3ccccc3c3c4c(c5c6ccccc6n2c5c31)C(=O)NC4=O | 55.1% | 27.9% | 33.4% | -35.6% (active) | -20.3% (active) | 35.4% | -10.8% (active) | 44.5% | 32.8% | 67.1% | 54% | 57% | 7.2% (active) | 46.7% | 20.5% | 42.9% | – | – | –
2 | COc1cc2c(cc1[N+](=O)[O-])-c1ccc([N+](=O)[O-])cc1/C2=N/NC(N)=S | 87.8% | 68.5% | 67.1% | 29.6% | 77.4% | 37.4% | 64.1% | – | 60.1% | 66.1% | 51.9% | 98.9% | 47.9% | 73.7% | 77.3% | 69.6% | 42.6% | 57.6% | 96.5%
3 | NC(=S)N/N=C(\c1ccc(Cl)cc1)C1CC1 | 106% | 69.8% | 83% | 58.7% | 102% | 88.4% | 81.1% | 63.2% | 46.9% | 67.3% | 70.9% | 95.5% | 45.7% | 58.2% | 99.6% | 67.3% | – | 68.2% | 92.8%
4 | CCCC/C(=N\N=C(N)N)c1ccc(F)cc1 | 1.07% (active) | 44.5% | 37.5% | 45.3% | 50.7% | 43.6% | 29.5% | 26.3% | 32.4% | 36% | 33.6% | 50.5% | 45% | -11.4% (active) | 26.1% | 7.48% (active) | – | 39.7% | 13.7%
5 | COC(=O)C1NC(=S)N(c2ccc(Cl)cc2)C1/C=C/c1ccccc1 (configuration not stated) | 102% | 92.4% | 99.3% | 86.8% | 105% | 96.3% | 91.3% | 100% | 103% | 95.8% | 101% | 99.8% | 106% | 101% | 107% | 90% | – | – | –
6 | CC(C)Cc1ccc(C(C)C(=O)NCc2c[nH]c3ccc(Cl)cc23)cc1 (configuration not stated) | 92% | 85.9% | 94% | 65.4% | 107% | 86.6% | 81.7% | 73.8% | 65.6% | 78.5% | 93.4% | 98.9% | 86.9% | 95.5% | 82.8% | 92.5% | – | 88% | 98.9%
7 | C1=C2CNCC3=Cc4ccc5ccccc5c4OC23Oc2c1ccc1ccccc21 | 51.9% | 66.4% | 63.2% | 36.3% | 89.7% | 37.2% | 31.1% | 43.3% | 45.8% | 70.5% | 53.9% | 70% | 39.9% | -19.1% (active) | 52.5% | -21.4% (active) | – | – | –
8 | BrC(Br)(Br)c1cnc2ccccc2n1 | 90.2% | 70.4% | 71.6% | -51.1% (active) | -57.9% (active) | -51.6% (active) | -29.7% (active) | 23.2% | – | 41.8% | 45.4% | 60.3% | 51.9% | -27.5% (active) | 66.7% | 44.3% | – | 44.1% | 69.4%
9 | COC(=O)N[C@H]1CCc2cc(OC)c(OC)c(OC)c2-c2ccc(SC)c(=O)cc21 | 12.5% | 32.2% | 23.9% | 44.5% | 47% | 24.9% | 17% | 15.6% | 9.69% (active) | – | 9.33% (active) | 9.44% (active) | 19.9% | -20.6% (active) | 2.61% (active) | -22% (active) | 3.05% (active) | 39.8% | 24.6%
10 | COc1ccc(C(=O)c2cc(C)c(OC)c(C)c2)c(OC)c1N(C(=O)C(Cl)Cl)C(=O)C(Cl)Cl | 27.2% | 56.9% | 35.5% | 37.8% | 43.8% | 22.2% | 43.2% | – | 22.6% | 19.9% | 16% | 33.1% | 31.3% | -13.4% (active) | 22.1% | – | 20.7% | 62.1% | 1.2% (active)
11 | Cc1ccc(C2C3CC4CCCCC4N3[C@@]3(C(=O)Nc4cc(Cl)ccc43)C2C(=O)c2nc3ccccc3[nH]2)cc1 (some centres not stated) | 59.7% | 27.3% | 44.8% | 19.8% | 39.6% | 40.5% | 16.5% | 27.8% | 2.61% (active) | – | 56.7% | – | 26.4% | 33.4% | 61% | 41.7% | 21.2% | 30.6% | 77.6%
12 | CS(=O)(=O)c1ccc(-c2cc(-c3nnc(SCC(=O)Nc4ccc(C(=O)/C=C/c5ccc(Cl)cc5)cc4)n3-c3ccccc3)c3ccccc3n2)cc1 | 107% | 94% | 91.3% | 72.5% | 99.3% | 97.6% | 86.2% | 99.6% | 90.5% | – | 86.1% | 95.1% | 91.9% | 102% | 89.5% | 94.6% | – | 102% | 110%
13 | Nc1cc(N)c2cccnc2c1O | 98.2% | 83.2% | 55.5% | 56.5% | 86% | 54.3% | 35.3% | 2.91% (active) | 5.9% (active) | 88% | 68.6% | – | 66.7% | 89% | 63.6% | 71.7% | – | 91.2% | 101%
14 | COc1ccc(OC)c(/C=C/[C@H]2O[C@@H](C)[C@H](O)[C@@H]2O)c1 | 91.2% | 107% | 106% | 91.5% | 95.7% | 106% | 96.9% | 98.3% | 93.2% | – | 109% | 112% | 105% | 125% | 111% | 108% | – | – | –
15 | CCNNC(=O)[C@@H]1[C@H](c2cc(OC)c(OC)c(OC)c2)c2cc3c(cc2[C@H](O)[C@H]1CO)OCO3 | 21.6% | 44.8% | 24% | 42% | 41.6% | 28.6% | 29.3% | 14.6% | 12.8% | – | -13.3% (active) | – | 20.8% | -47.8% (active) | 23.1% | -13.7% (active) | – | 35.2% | 1.47% (active)
16 | C=C1C(=O)O[C@H]2[C@H]1CC/C(CNC(=O)/C=C/c1ccccc1F)=C\CC[C@@]1(C)O[C@@H]21 | 54.7% | -18.9% (active) | 8.82% (active) | -95.9% (active) | -29% (active) | -65.6% (active) | -84.4% (active) | – | -12% (active) | -2.96% (active) | 4.58% (active) | 27.7% | 15% | -62.7% (active) | 58.2% | 77.7% | 8.95% (active) | 9.27% (active) | 96.6%
